# Inconclusive results are not listed. Unmarked numbers belong to inactive results. Active and inactive are the calls of the source. Calls come from the whole dose curve; as a rule, active = well fitted inhibition curve with a large enough effect; inconclusive = small, poorly fitted or top-dose-only effect; inactive = flat fitted curve, though single readings scatter.
# Legend:
# [1] = qHTS profiling for inhibitors of Plasmodium falciparum proliferation (AID 504749); note: nearly all actives have a fitted effect of over 60% in size;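 for activity, negative = inhibition: 0% = DMSO vehicle and full inhibition = artemisinin control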; conditions: P. falciparum in erythrocytes, SYBR Green DNA, 72 h
# Procedure, shortened: (§1)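 SYBR Green fluorescence of parasite DNA, read after lysis and overnight dark incubation, measured growth over 72 h in erythrocyte culture at 0.3% parasitemia and 2.5% hematocrit. Data normalised to DMSO and 0.29 uM artemisinin, with plate-drift correction.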
# 3D7 = assay: as above; conditions: P. falciparum in erythrocytes, SYBR Green DNA, 72 h; series mostly up to 28.7 µM
# Procedure, shortened: as §1
# 7G8 = assay: as above; conditions: P. falciparum in erythrocytes, SYBR Green DNA, 72 h; series mostly up to 28.7 µM
# Procedure, shortened: as §1
# [2] = at 28.7 µM (top of the series), parasite line A
# [3] = at 28.7 µM (top of the series), parasite line B
# [4] = at 12.8 µM (top of the series), parasite line A
# [5] = at 12.8 µM (top of the series), parasite line B
# Potency is the fitted concentration of half-maximal effect.
Structure (SMILES),"activity, negative = inhibition [1, 2]","activity, negative = inhibition [1, 3]",Potency (3D7),Potency (7G8),"activity, negative = inhibition [1, 4]","activity, negative = inhibition [1, 5]",Potency ([1]; parasite line A),Potency ([1]; parasite line B)
CC(=O)OO,5.76%,13%,inactive,inactive,–,–,–,–
CCCC(C)C1(CC)C(=O)NC(=O)NC1=O (centres undefined),2.58%,0.184%,inactive,inactive,–,–,–,–
CCC1(C)CC(=O)NC(=O)C1,–,–,inactive,inactive,7.23%,5.64%,–,–
COC([CH2][Hg])CNC(=O)c1ccccc1OCC(=O)O (centres undefined),6.16%,2.49%,inactive,inactive,–,–,–,–
CC(C)(O)C1C2OC(=O)C1C1(O)CC3OC34C(=O)OC2C14C (centres undefined),13.7%,0.0355%,inactive,inactive,–,–,–,–
O=C1CCO1,-3.97%,-7.7%,inactive,inactive,–,–,–,–
O=S(=O)(O)c1cc(O)ccc1O,–,–,inactive,inactive,3.73%,-1.7%,–,–
C=CCN(C1=NCCN1)c1c(Cl)cccc1Cl,11.1%,1.37%,inactive,inactive,–,–,–,–
CC[N+](C)(CC)CCOC(=O)C(O)(c1ccccc1)c1ccccc1,5.27%,8.78%,inactive,inactive,–,–,–,–
CN1C2CCC1CC(OC(c1ccccc1)c1ccc(Cl)cc1)C2 (centres undefined),–,–,12.6 µM (active),4.47 µM (active),–,–,5.01 µM (active),7.08 µM (active)
CCCCNCC(O)c1ccc(O)cc1 (centres undefined),-2.61%,-2.79%,inactive,inactive,–,–,–,–
CC(C)CCON=O,-1.57%,-11.8%,inactive,inactive,–,–,–,–
CCC(N)Cc1c[nH]c2ccccc12 (centres undefined),-18.9%,9.32%,inactive,inactive,–,–,–,–
O=C(O)C(Cl)(Cl)Cl,7.18%,2%,inactive,inactive,–,–,–,–
CC(C)Nc1ccc(Nc2ccccc2)cc1,–,–,6.31 µM (active),8.91 µM (active),–,–,3.16 µM (active),5.01 µM (active)
CCC1(c2ccccc2)C(=O)NC(=O)NC1=O,5.22%,9.88%,inactive,inactive,–,–,–,–
